The text below walks through data of PubChem BioAssay (EPA / NIEHS).

Where “and” joins values, the source holds several entries; their conditions need not be identical. Equal values may be shown once. The source holds several records for some structures; these can differ, active in one and inactive in another. Calls of active or inactive are those of the source. Rule for the calls: active = hit-call score of the fitted dose curve at least 0.9, where 1 is the maximum; inactive = score below 0.9.

The nature of assay [1]: ATG_GRE_CIS: Attagene CIS-FACTORIAL HepG2 Assay for human Glucocorticoid Response Elements (GRE) (AID 2282947). Particulars: HepG2 GRE cis-reporter, Attagene multiplex mRNA; actives raise or lower the signal. The gist of the method:
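Assay uses human hepatoma HepG2 cells transfected with cis-promoter reporter units, exposed 24 h. mRNA from reporters detected by RT-PCR plus capillary electrophoresis; DMSO serves as negative control and baseline.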

Assay [2] in a line: ATG_M_32_CIS: Attagene CIS-FACTORIAL HepG2 Assay for M32 Transcription Factor (Internal Marker) (AID 2282949).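 Note: background control marker of the multiplexed CIS panel rather than a real target.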 Particulars: HepG2 Attagene cis-factorial M32 reporter, mRNA; actives raise or lower the signal. The gist of the method: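 Following 24 h chemical exposure of HepG2 cells transiently expressing cis-promoter reporter constructs, reporter transcript levels were determined by RT-PCR with fluorescent labelling and capillary electrophoresis, then fitted bidirectionally against DMSO.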

Assay [3] in a line: ATG_M_06_CIS: Attagene CIS-FACTORIAL HepG2 Assay for M06 Transcription Factor (Internal Marker) (AID 2282950). As to conditions: HepG2 Attagene CIS-FACTORIAL M06 internal marker reporter; actives raise or lower the signal. The gist of the method: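 Internal background marker within multiplexed cis-reporter HepG2 system. Cells transiently transfected, dosed 24 h; reporter mRNA measured by RT-PCR, HpaI digestion and capillary electrophoresis. Bidirectional fit relative to DMSO.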

The target in assay [4] is Hypoxia-inducible factor 1-alpha (Homo sapiens) (UniProt Q16665). Kind of assay: ATG_HIF1a_CIS: Attagene CIS-FACTORIAL HepG2 Assay for human Hypoxia Inducible Factor 1 (HIF1A) (AID 2282951). As to conditions: HepG2 Attagene cis-factorial HIF1a reporter transcription; actives raise or lower the signal. The method, boiled down:
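In this multiplexed cell assay, HepG2 cells bearing transfected cis reporters are dosed for 24 h and reporter mRNA is read by RT-PCR plus capillary electrophoresis; signal increases and decreases are both scored against DMSO.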

Assay [5] deals with Heat shock factor protein 1 (Homo sapiens) (UniProt Q00613). Kind of assay: ATG_HSE_CIS: Attagene CIS-FACTORIAL HepG2 Assay for human Heat Shock Transcription Factor 1 (HSE) (AID 2282953). Particulars: HepG2 HSE cis-reporter, Attagene RNA transcription; actives raise or lower the signal. The method, boiled down:
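HepG2 cells transfected with cis-promoter reporter units sensing endogenous transcription factor activity; reporter mRNA quantified 24 h post-dose by RT-PCR and capillary electrophoresis of 6-FAM-labelled products. Bidirectional fitting against DMSO.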

Assay [6] is described as follows: ATG_MRE_CIS: Attagene CIS-FACTORIAL HepG2 Assay for human Metal Responsive Element (MRE) (AID 2282954). As to conditions: HepG2 MRE cis-reporter transcription, Attagene multiplex; actives raise or lower the signal. The method, boiled down:
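After a 24 h chemical exposure, transiently transfected HepG2 cells yield RNA whose reporter sequences are amplified, FAM-labelled and sized by capillary electrophoresis. Curves are fitted bidirectionally relative to DMSO.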

Assay [7] is described as follows: ATG_PBREM_CIS: Attagene CIS-FACTORIAL HepG2 Assay for human Phenobarbital-responsive Enhancer Module (PBREM) (AID 2282955). As to conditions: HepG2 PBREM cis-reporter, Attagene multiplexed transcription; actives raise or lower the signal. The gist of the method: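 After a 24 h incubation with test chemical, transfected HepG2 cells yield total RNA; reporter-specific RT-PCR products are fluorescently labelled, HpaI-digested and resolved by capillary electrophoresis against ROX size standards.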

The nature of assay [8]: ATG_ISRE_CIS: Attagene CIS-FACTORIAL HepG2 Assay for human Interferon Regulatory Factor 1 (IRF1) binding to an Interferon-Stimulated Response Element (ISRE) (AID 2282948). Particulars: HepG2 ISRE cis-reporter (Attagene), mRNA transcription readout; actives raise or lower the signal. The gist of the method: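 Transfected HepG2 (multiple reporter transcription units, cis elements) dosed 24 h. RNA → oligo(dT) RT → PCR → 6-FAM primer extension → HpaI → CE. DMSO = negative control/baseline.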

Assay [9] has as its target Hepatocyte nuclear factor 6 (Homo sapiens) (UniProt Q9UBC0). Briefly: ATG_HNF6_CIS: Attagene CIS-FACTORIAL HepG2 Assay for human Hepatocyte Nuclear Factor 6 (HNF6) (AID 2282952). As to conditions: HepG2 Attagene cis-factorial HNF6 reporter transcription; actives raise or lower the signal. The method, boiled down:
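HepG2 cells transiently transfected with cis-element-driven multiplexed reporter units measuring endogenous transcription factor activity. After 24 h exposure, reporter mRNA quantified by RT-PCR, FAM-labelled fragments and capillary electrophoresis; bidirectional fitting versus DMSO.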

Heat shock factor protein 1 (Homo sapiens), sequence (Q00613 whole entry, looked up): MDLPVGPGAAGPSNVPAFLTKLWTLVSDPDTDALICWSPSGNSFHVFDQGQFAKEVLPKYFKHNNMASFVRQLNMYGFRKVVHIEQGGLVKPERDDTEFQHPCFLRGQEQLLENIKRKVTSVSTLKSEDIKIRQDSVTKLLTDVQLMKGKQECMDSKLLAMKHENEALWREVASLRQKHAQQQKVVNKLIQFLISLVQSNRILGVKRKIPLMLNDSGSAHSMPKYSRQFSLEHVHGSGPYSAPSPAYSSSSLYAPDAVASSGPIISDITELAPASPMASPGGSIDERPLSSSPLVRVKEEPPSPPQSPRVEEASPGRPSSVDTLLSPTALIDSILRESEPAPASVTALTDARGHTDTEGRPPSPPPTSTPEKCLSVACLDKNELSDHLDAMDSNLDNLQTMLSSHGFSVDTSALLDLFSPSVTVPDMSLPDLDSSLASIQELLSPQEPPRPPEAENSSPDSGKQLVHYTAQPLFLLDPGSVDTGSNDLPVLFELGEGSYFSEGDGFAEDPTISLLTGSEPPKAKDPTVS
Hypoxia-inducible factor 1-alpha (Homo sapiens), sequence (Q16665 whole entry, looked up): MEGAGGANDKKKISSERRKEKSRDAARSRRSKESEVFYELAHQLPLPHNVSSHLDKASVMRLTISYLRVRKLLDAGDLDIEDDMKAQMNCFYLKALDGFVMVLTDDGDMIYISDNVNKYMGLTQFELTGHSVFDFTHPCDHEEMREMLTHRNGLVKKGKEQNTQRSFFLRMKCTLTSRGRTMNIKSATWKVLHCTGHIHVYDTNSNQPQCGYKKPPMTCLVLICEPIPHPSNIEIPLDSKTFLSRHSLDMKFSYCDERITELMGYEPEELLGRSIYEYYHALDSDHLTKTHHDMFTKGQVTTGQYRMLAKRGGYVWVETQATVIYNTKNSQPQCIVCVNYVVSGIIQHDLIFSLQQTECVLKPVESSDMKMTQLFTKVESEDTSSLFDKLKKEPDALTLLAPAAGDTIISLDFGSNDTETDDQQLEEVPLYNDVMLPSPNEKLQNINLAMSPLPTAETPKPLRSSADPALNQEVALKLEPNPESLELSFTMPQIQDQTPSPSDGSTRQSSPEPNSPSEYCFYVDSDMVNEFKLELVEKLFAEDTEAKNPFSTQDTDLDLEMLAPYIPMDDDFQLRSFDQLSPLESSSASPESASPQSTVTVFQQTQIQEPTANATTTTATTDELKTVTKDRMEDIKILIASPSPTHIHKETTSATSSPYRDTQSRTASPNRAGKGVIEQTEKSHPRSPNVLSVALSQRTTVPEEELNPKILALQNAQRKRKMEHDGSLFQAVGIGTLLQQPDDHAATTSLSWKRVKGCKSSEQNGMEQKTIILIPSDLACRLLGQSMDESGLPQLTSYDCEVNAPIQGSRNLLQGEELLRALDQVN
Hepatocyte nuclear factor 6 (Homo sapiens), sequence (Q9UBC0 whole entry, looked up, the tested form may be a part): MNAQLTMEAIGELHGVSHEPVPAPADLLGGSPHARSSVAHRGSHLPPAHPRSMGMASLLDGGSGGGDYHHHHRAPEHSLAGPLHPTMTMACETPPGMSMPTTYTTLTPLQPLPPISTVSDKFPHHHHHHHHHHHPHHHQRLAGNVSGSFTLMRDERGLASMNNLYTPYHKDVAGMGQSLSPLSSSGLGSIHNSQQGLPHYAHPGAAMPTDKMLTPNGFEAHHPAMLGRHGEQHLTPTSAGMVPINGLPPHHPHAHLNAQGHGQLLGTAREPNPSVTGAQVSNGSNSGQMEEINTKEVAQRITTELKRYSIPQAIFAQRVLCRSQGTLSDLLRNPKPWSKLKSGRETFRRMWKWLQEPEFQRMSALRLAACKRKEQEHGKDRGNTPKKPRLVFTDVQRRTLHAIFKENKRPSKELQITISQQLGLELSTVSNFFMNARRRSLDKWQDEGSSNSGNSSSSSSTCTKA

Regarding `COC(=O)Cc1ccccc1`, the molecule was called inactive in [1], in [2], in [3], in assay [4], in assay [5] and in assay [6]. Also, the outcome in assay [7] was inactive.

As to `NC(=O)O`, the outcome in [8], in [2], in assay [3], in assay [4], in assay [9] and in assay [5] was inactive. The result in assay [6] and in assay [7] was inactive.

As usually defined, the AC50 is the midpoint of the concentration-response curve, whichever way the signal moves. Regarding `CC12CC1(C)C(=O)N(c1cc(Cl)cc(Cl)c1)C2=O` (configuration not stated), the molecule was called inactive in assay [1], in assay [2], in assay [3], in [4], in assay [9] and in [5]. The molecule was classed as inactive in [6] and in assay [7]. Further, the concentration at half-maximal activity (AC50) in assay [7] is 11.1 µM (active).

With `ClCCBr`, the result in assay [2], in assay [3], in [4], in [9], in [6] and in assay [7] was inactive.

Take `CCCCCCCCC(=O)NCc1ccc(O)c(OC)c1`: the result in assay [1], in assay [2], in [3], in assay [9] and in assay [7] was inactive. Besides, the AC50 is 125 µM (active) in [5] and 131 µM (active) in [6].

In the case of `C[C@]12CCC(=O)C[C@@H]1CC[C@@H]1[C@@H]2CC[C@]2(C)[C@@H](O)CC[C@@H]12`, the result in assay [1], in assay [8], in [2], in [3], in assay [9] and in assay [5] was inactive. The molecule was called inactive in assay [6]. The half-maximal activity concentration (AC50) in assay [6] was 87 µM (active) and 42.6 µM (active).

In the case of `BrCCBr`, the outcome in [1], in assay [8], in [2], in assay [3], in assay [4] and in assay [6] was inactive. Further, the result in assay [7] was inactive.

On to `CC(C)OC(=O)Nc1ccccc1`, for which the call in assay [2], in assay [3], in assay [4], in assay [9], in assay [5] and in [6] was inactive. In addition, the result in assay [7] was inactive.

Regarding `CC(=O)C=C(C)C`, the molecule was called inactive in assay [1], in [2], in [3], in [4], in assay [9] and in [5]. The molecule was classed as inactive in assay [6] and in [7].

Turning to `CCOP(=S)(OCC)Oc1ccc(S(C)=O)cc1` (configuration not stated), the call in assay [8], in assay [2], in assay [3], in [4], in [9] and in [5] was inactive. The molecule was called inactive in [6] and in [7].

As for `COc1ccc(C=O)cc1`, the call in assay [1], in assay [2], in assay [3], in [4], in assay [9] and in assay [5] was inactive. Moreover, the call in assay [6] and in assay [7] was inactive.

On to `Cc1ccc2ccccc2c1C`, for which the outcome in [1], in assay [8], in assay [2], in assay [3], in assay [4] and in [5] was inactive. Also, the call in assay [6] and in [7] was inactive.

On to `CC1CN1P(=O)(N1CC1C)N1CC1C` (configuration not stated), for which the result in assay [8], in assay [2], in assay [3], in assay [4], in assay [9] and in assay [5] was inactive. The molecule was classed as inactive in [6] and in assay [7].

Consider `COc1ccccc1OC`, for which the outcome in assay [1], in [2], in assay [3], in assay [4], in [9] and in assay [5] was inactive. Moreover, the result in assay [6] and in assay [7] was inactive.
